# Test results taken from paper PMC7862700, “An all-to-all approach to the identification of sequence-specific readers for epigenetic DNA modifications on cytosine”.
# Key:
# Experiment in all cases: DAPPL (digital affinity profiling via proximity ligation, sequencing); 10 mM Tris-HCl pH 7.5, 50 mM NaCl, 1 mM DTT, 4% glycerol, room temperature, 30 min; GST-TFs on glutathione beads, 16-mer random dsDNA library, 0.1% formaldehyde crosslink after washing; high values mean tight binding
# FLI1 = molecular target: T1, FLI1 (Homo sapiens, UniProt Q01543 1-452); details: protein: recombinant; tags: N-terminal GST; dsDNA, one strand shown
# T1 sequence: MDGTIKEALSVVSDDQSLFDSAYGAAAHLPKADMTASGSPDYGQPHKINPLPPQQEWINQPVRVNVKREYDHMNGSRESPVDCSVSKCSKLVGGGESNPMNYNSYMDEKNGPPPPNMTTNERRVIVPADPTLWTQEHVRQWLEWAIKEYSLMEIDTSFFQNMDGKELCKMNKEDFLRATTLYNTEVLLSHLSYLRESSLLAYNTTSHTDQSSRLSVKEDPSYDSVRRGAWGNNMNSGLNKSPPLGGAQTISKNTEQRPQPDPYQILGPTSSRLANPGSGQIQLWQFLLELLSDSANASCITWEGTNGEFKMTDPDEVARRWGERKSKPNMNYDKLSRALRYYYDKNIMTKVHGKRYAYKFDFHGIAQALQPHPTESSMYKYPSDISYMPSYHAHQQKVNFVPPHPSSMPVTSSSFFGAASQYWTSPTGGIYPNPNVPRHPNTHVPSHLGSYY
# In short: (§1)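 Binding signal is defined as a hexamer's read frequency for one factor over its frequency for the tag-only sample. To obtain reads, GST-fused human transcription factors were expressed in yeast, captured on glutathione beads, barcoded with DNA and pooled with that sample. Pools met 200 nmole of a 16-mer random double-stranded DNA library in Tris/NaCl/DTT/glycerol buffer for 30 min at room temperature before washing, 0.1% formaldehyde crosslinking, proximity ligation (BsaI/T4 ligase, 1 h, 37 °C), PCR and Illumina NextSeq500 sequencing.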
# ELK1 = molecular target: T2, ELK1 (Homo sapiens, UniProt P19419 1-428); details: protein: recombinant; tags: N-terminal GST; dsDNA, one strand shown
# T2 sequence: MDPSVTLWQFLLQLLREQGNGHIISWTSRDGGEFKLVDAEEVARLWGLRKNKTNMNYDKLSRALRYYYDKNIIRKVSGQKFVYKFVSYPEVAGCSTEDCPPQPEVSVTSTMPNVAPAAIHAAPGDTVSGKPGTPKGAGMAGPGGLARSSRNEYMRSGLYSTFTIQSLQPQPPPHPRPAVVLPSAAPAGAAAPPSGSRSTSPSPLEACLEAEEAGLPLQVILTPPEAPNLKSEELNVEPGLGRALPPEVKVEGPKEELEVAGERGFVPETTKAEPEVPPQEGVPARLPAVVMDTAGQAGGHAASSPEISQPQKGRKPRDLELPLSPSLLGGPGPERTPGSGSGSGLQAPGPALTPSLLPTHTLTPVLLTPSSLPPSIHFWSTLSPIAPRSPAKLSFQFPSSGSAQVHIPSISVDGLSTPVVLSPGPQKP
# In short: as §1
# GABPA = molecular target: T3, GABPA (Homo sapiens, UniProt Q06546 1-454); details: protein: recombinant; tags: N-terminal GST; dsDNA, one strand shown
# T3 sequence: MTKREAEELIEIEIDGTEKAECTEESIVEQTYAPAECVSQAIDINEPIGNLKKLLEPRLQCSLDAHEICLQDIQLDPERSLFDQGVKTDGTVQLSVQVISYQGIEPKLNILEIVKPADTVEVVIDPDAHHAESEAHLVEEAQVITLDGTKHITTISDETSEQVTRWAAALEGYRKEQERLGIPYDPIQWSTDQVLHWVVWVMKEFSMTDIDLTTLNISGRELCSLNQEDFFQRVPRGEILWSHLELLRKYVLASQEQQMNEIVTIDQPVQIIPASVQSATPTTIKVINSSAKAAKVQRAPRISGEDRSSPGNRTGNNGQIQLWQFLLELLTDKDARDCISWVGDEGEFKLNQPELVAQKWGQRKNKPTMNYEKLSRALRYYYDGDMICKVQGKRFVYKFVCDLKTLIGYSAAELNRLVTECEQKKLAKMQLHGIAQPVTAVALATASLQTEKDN
# In short: as §1
# ERG = molecular target: T4, ERG (Homo sapiens, UniProt P11308 1-479); details: protein: recombinant; tags: N-terminal GST; dsDNA, one strand shown
# T4 sequence: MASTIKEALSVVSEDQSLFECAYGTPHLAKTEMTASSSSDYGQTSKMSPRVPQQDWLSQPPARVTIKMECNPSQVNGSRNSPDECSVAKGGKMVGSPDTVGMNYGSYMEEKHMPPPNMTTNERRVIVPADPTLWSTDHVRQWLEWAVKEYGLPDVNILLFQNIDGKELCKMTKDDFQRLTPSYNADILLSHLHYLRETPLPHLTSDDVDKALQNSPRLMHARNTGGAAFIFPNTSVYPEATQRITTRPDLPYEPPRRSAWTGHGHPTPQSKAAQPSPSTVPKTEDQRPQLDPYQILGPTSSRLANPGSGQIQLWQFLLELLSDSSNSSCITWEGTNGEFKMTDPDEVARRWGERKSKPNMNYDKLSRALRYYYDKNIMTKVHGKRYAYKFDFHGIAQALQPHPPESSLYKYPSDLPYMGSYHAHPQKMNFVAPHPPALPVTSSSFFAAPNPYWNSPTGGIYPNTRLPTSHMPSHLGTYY
# In short: as §1
# ELF1 = ELF1 (Homo sapiens, UniProt P32519 1-619); details: protein: recombinant; tags: N-terminal GST; dsDNA, one strand shown
# In short: as §1
# EHF = molecular target: T5, EHF (Homo sapiens, UniProt Q9NZC4 1-300); details: protein: recombinant; tags: N-terminal GST; dsDNA, one strand shown
# T5 sequence: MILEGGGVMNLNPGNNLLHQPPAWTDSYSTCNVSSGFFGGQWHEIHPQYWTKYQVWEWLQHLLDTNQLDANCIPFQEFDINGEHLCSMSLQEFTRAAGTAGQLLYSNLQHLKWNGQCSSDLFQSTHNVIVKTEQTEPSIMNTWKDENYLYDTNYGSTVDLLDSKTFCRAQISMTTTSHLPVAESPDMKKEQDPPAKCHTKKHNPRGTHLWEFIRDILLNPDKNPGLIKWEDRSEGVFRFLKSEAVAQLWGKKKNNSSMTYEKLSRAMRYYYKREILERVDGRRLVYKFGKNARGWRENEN
# In short: as §1
# SPI1 = SPI1 (Homo sapiens, UniProt P17947 1-270); details: protein: recombinant; tags: N-terminal GST; dsDNA, one strand shown
# In short: as §1
# SPIB = SPIB (Homo sapiens, UniProt Q01892 1-262); details: protein: recombinant; tags: N-terminal GST; dsDNA, one strand shown
# In short: as §1
# ELK3 = molecular target: T6, ELK3 (Homo sapiens, UniProt P41970 1-407); details: protein: recombinant; tags: N-terminal GST; dsDNA, one strand shown
# T6 sequence: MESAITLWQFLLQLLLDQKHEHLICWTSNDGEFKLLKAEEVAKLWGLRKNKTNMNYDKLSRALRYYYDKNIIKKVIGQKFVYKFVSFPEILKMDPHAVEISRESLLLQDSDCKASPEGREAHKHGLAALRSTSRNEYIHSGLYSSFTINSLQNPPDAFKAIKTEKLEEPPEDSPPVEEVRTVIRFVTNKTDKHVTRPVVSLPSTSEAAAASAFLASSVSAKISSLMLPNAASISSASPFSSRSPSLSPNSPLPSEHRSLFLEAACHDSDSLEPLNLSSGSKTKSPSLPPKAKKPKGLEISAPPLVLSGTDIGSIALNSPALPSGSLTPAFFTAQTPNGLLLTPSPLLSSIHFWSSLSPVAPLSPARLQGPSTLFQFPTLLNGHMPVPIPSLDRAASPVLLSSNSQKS
# In short: as §1
# FEV = molecular target: T7, FEV (Homo sapiens, UniProt Q99581 1-238); details: protein: recombinant; tags: N-terminal GST; dsDNA, one strand shown
# T7 sequence: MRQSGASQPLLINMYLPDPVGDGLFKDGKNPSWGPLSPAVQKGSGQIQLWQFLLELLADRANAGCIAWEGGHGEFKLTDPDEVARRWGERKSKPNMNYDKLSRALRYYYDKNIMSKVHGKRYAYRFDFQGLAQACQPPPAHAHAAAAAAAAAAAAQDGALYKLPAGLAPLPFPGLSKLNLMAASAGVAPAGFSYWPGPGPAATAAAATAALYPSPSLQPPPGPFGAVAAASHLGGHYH
# In short: as §1
# ETV5 = ETV5 (Homo sapiens, UniProt P41161 1-510); details: protein: recombinant; tags: N-terminal GST; dsDNA, one strand shown
# In short: as §1
# HSF1 = HSF1 (Homo sapiens, UniProt Q00613 1-529); details: protein: recombinant; tags: N-terminal GST; chain copies: 3; dsDNA, one strand shown
# In short: as §1
# SPIC = molecular target: T8, SPIC (Homo sapiens, UniProt Q8N5J4 1-248); details: protein: recombinant; tags: N-terminal GST; dsDNA, one strand shown
# T8 sequence: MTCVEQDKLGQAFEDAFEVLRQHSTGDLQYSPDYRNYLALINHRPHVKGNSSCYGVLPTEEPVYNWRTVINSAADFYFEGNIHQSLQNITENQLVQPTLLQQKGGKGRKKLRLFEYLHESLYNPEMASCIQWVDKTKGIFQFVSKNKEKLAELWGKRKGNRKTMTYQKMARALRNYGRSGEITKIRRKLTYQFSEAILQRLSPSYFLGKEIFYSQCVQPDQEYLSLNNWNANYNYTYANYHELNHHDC
# In short: as §1
# ELF4 = ELF4 (Homo sapiens, UniProt Q99607 1-663); details: protein: recombinant; tags: N-terminal GST; dsDNA, one strand shown
# In short: as §1
# ELK4 = molecular target: T9, ELK4 (Homo sapiens, UniProt P28324-2 1-405); details: protein: recombinant; tags: N-terminal GST; dsDNA, one strand shown
# T9 sequence: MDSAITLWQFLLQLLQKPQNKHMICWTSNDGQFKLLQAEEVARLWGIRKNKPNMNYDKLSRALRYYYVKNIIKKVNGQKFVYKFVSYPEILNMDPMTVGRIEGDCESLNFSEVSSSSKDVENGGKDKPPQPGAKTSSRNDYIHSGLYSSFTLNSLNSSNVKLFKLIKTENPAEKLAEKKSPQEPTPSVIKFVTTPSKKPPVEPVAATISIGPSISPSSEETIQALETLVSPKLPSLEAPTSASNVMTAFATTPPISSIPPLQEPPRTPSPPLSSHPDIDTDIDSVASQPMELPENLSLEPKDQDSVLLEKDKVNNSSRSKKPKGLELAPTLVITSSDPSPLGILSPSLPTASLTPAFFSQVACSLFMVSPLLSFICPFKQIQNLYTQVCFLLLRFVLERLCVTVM
# In short: as §1
# ETV2 = molecular target: T10, ETV2 (Homo sapiens, UniProt O00321 1-342); details: protein: recombinant; tags: N-terminal GST; dsDNA, one strand shown
# T10 sequence: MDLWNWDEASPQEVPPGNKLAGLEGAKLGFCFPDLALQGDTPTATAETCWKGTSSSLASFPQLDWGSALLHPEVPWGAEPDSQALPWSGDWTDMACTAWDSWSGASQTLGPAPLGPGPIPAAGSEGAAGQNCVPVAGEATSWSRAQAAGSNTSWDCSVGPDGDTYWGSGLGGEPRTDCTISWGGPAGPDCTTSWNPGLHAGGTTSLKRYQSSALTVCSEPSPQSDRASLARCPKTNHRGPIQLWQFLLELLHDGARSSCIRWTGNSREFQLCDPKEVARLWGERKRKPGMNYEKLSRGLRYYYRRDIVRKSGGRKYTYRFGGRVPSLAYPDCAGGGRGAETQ
# In short: as §1
# ELF3 = molecular target: T11, ELF3 (Homo sapiens, UniProt P78545 1-371); details: protein: recombinant; tags: N-terminal GST; dsDNA, one strand shown
# T11 sequence: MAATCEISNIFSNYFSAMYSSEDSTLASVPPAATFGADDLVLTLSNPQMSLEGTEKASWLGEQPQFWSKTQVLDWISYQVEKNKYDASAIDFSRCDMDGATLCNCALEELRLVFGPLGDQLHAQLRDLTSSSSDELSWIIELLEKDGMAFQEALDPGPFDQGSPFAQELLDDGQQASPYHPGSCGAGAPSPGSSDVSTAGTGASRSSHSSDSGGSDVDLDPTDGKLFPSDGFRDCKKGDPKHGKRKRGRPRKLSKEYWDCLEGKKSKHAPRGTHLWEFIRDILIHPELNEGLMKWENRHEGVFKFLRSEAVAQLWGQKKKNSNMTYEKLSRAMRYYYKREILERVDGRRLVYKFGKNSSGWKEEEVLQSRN
# In short: as §1
# CRX = CRX (Homo sapiens, UniProt O43186 1-299); details: protein: recombinant; tags: N-terminal GST; dsDNA, one strand shown
# In short: as §1
# ETV1 = ETV1 (Homo sapiens, UniProt P50549 1-477); details: protein: recombinant; tags: N-terminal GST; dsDNA, one strand shown
# In short: as §1
# Chain of HSF1 (Q00613 whole entry): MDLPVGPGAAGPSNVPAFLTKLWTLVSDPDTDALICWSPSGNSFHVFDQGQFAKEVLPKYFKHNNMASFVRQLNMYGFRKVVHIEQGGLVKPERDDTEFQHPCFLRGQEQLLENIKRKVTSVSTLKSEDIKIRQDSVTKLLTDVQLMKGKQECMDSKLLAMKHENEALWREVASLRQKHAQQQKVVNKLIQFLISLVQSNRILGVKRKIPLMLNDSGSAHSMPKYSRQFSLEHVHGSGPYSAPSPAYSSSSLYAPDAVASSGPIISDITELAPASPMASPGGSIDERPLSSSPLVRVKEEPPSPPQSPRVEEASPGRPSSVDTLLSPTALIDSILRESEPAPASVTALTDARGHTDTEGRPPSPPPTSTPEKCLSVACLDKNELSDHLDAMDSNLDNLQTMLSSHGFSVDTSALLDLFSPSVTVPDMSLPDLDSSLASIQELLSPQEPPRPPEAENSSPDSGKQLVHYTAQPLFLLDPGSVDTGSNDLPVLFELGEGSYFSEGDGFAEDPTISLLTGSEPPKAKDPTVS
# Chain of ELF4 (Q99607 whole entry): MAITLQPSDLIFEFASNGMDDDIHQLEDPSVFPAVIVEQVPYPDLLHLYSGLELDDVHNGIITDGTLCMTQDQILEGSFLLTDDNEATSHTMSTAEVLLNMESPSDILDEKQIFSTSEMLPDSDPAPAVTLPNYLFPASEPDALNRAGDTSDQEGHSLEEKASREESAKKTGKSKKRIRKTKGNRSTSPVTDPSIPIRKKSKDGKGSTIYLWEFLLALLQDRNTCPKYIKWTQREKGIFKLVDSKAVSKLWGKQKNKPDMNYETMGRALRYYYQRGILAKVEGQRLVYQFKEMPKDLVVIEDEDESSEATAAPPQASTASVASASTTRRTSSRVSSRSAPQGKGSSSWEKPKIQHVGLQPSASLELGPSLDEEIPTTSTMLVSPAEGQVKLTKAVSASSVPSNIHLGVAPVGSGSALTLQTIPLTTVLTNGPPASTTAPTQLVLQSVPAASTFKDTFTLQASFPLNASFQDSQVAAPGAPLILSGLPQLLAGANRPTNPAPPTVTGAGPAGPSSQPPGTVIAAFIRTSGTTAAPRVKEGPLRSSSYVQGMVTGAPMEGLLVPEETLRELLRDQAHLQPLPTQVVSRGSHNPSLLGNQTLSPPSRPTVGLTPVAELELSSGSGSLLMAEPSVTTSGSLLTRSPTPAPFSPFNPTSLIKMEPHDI
# Chain of ETV1 (P50549 whole entry): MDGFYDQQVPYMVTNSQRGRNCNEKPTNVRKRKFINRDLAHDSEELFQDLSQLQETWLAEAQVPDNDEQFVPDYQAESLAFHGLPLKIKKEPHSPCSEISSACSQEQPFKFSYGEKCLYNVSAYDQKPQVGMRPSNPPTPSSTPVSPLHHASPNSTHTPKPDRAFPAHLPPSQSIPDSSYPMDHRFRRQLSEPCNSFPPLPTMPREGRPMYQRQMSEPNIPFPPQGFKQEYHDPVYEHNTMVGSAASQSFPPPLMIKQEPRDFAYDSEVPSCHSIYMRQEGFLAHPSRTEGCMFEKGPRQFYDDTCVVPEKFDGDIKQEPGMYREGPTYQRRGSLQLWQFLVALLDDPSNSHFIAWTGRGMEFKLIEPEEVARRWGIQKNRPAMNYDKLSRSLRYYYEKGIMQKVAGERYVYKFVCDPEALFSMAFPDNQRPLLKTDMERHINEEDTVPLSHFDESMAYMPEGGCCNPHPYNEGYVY
# Chain of ELF1 (P32519 whole entry): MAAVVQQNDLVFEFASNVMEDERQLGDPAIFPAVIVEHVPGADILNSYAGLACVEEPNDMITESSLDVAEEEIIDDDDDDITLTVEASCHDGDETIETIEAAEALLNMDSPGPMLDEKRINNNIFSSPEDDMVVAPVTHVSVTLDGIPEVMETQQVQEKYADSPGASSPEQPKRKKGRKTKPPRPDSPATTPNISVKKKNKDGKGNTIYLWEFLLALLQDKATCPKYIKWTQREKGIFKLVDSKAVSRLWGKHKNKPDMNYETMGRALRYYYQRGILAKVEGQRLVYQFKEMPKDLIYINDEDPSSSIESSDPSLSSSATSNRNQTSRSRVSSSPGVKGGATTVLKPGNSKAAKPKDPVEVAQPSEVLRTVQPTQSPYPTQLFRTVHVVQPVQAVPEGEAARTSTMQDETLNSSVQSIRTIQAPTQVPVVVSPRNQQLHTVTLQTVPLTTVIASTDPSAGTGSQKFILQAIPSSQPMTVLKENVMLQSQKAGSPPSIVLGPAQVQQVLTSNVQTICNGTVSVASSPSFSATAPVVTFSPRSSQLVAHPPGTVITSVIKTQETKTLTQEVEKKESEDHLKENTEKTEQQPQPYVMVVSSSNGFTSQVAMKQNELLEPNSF
# Chain of CRX (O43186 whole entry): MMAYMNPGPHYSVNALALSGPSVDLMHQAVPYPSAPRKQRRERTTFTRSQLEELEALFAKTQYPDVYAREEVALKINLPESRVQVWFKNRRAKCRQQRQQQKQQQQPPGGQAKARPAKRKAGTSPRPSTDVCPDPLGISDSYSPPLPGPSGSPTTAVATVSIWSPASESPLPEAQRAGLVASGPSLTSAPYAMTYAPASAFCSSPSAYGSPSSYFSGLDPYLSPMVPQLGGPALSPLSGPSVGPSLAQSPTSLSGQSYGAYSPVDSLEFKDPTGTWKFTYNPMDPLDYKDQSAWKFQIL
# Chain of ETV5 (P41161 whole entry): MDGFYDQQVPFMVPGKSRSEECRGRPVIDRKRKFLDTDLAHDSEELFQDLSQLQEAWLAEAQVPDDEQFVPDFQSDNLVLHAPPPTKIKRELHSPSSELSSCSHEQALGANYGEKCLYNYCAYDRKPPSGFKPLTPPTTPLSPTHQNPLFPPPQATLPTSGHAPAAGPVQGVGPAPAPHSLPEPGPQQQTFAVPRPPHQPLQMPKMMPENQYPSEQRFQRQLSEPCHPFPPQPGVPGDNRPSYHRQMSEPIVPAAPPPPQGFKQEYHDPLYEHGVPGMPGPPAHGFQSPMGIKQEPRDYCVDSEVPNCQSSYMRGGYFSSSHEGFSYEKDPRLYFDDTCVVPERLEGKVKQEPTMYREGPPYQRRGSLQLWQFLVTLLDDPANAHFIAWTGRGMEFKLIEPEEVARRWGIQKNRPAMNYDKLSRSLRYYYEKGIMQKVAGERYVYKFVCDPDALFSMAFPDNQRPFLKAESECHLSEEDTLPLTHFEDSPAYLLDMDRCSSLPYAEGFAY
# Chain of SPIB (Q01892 whole entry): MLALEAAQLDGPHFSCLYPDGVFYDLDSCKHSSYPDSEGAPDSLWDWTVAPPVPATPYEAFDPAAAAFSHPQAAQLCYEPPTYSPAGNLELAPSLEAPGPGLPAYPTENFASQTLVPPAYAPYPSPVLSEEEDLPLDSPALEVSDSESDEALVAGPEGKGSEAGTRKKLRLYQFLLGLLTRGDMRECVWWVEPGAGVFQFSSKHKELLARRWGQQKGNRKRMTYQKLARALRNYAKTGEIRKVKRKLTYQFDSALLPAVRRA
sequence,measurement,setting,value
ATTCAT,binding signal,FLI1,"1.28 fold enrichment (6-mer frequency, TF over GST control)"
same,binding signal,ELK1,"1.12 fold enrichment (6-mer frequency, TF over GST control)"
same,binding signal,GABPA,"1.14 fold enrichment (6-mer frequency, TF over GST control)"
same,binding signal,ERG,"1.16 fold enrichment (6-mer frequency, TF over GST control)"
same,binding signal,ELF1,"1.16 fold enrichment (6-mer frequency, TF over GST control)"
same,binding signal,EHF,"1.12 fold enrichment (6-mer frequency, TF over GST control)"
same,binding signal,SPI1,"1.15 fold enrichment (6-mer frequency, TF over GST control)"
same,binding signal,SPIB,"1.21 fold enrichment (6-mer frequency, TF over GST control)"
same,binding signal,ELK3,"1.19 fold enrichment (6-mer frequency, TF over GST control)"
same,binding signal,FEV,"1.11 fold enrichment (6-mer frequency, TF over GST control)"
same,binding signal,ETV5,"1.21 fold enrichment (6-mer frequency, TF over GST control)"
same,binding signal,HSF1,"1.12 fold enrichment (6-mer frequency, TF over GST control)"
same,binding signal,SPIC,"1.24 fold enrichment (6-mer frequency, TF over GST control)"
same,binding signal,ELF4,"1.17 fold enrichment (6-mer frequency, TF over GST control)"
same,binding signal,ELK4,"1.18 fold enrichment (6-mer frequency, TF over GST control)"
same,binding signal,ETV2,"1.15 fold enrichment (6-mer frequency, TF over GST control)"
same,binding signal,ELF3,"1.22 fold enrichment (6-mer frequency, TF over GST control)"
same,binding signal,CRX,"1.16 fold enrichment (6-mer frequency, TF over GST control)"
same,binding signal,ETV1,"1.18 fold enrichment (6-mer frequency, TF over GST control)"
